An excerpt weighted towards active compounds, which were near 14% of everything screened.
Pf growth 48h: P. falciparum growth inhibition at 48 hours (one generation); P. falciparum luciferase growth in erythrocytes, 48 h; Potency, µM (highest dose often 28.7 µM), for inactives: at the highest dose activity change, negative = inhibition, most hits filed as inhibitors; 5.9% of 310,000 active; AID 504832; note: potency is the fitted concentration of half-maximal effect
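Firefly luciferase activity from engineered P. falciparum reports growth; inhibitors lower the luminescent signal. Cultures contained 2% hematocrit erythrocytes at 0.1% final parasitemia.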
HCMV inh: human cytomegalovirus inhibition. HFF cells, HCMV-luciferase reporter, 72 h; active compounds read low. activity change, negative = inhibition, % at 57.5 µM. 4.5% of 410,000 active; in the data active = activity change below about -60%; inconclusive = no clear call, values can overlap the other calls; inactive = above about -39%
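Cell-based, HFFs, 1000 cells/well, 16 h 37C; cpds in DMSO + HCMV-luc, MOI 1 PFU/cell; 72 h 37C; OneGlo luminescence after 5 min RT; norm. to buffer vs Salinomycin 10uM.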
Pf growth 96h: inhibits malaria parasite growth, 96 h; P. falciparum luciferase reporter growth, 96 h; Potency, µM (titrated, usually from 28.7 µM), without a hit: at the highest dose activity change, negative = inhibition, actives largely listed as inhibitors; 6.9% of 320,000 active; note: potency is the fitted concentration of half-maximal effect
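96 h incubation, 37 C, 5% CO2, of luciferase-reporter P. falciparum-infected RBCs (2% hematocrit, 0.05% parasitemia final) with test compounds; endpoint luminescence.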
Sm TGR block: S. mansoni TGR enzyme inhibition; Potency, µM (top dose mostly 114 µM), for the others: top-dose activity change, negative = inhibition, actives largely listed as inhibitors; purified TGR, DTNB reduction, TNB absorbance 405 nm; 3% of 360,000 active; AID 485364; note: potency is the fitted concentration of half-maximal effect; nearly all actives have a fitted effect of over 60% in size
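First, TGR (20 nM dispensed) and NADPH were mixed with compound. Second, a 15 min room-temperature incubation followed. Third, further NADPH and then DTNB were added to start the reaction. Finally, TNB absorbance was monitored kinetically.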
Giardia FBPA inh: blocks Giardia fructose-bisphosphate aldolase activity. 0.71% of 290,000 active. AID 2451. Potency, µM (doses to about 59.6 µM), for the others: at the highest dose activity, negative = inhibition, actives largely listed as inhibitors. purified Giardia FBPA. A8B2U2; note: potency is the fitted concentration of half-maximal effect; nearly all actives have a fitted effect of over 55% in size
Target sequence (A8B2U2 whole entry, looked up): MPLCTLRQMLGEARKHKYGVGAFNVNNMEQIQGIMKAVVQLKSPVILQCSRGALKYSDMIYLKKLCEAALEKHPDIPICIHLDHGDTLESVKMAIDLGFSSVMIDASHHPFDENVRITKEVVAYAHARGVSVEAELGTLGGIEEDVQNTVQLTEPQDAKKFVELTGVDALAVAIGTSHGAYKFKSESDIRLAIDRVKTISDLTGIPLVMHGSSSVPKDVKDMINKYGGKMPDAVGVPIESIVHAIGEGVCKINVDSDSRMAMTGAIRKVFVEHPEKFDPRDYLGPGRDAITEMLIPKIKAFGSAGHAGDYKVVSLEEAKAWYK
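Giardia FBPA (40 nM reagent) was preincubated 10 min at RT with compound (up to 57.5 uM final), then substrate plus GAPDH/TPI/NAD/arsenate coupling system with diaphorase/resazurin was added; resorufin fluorescence (525/598 nm) was read after 20 min.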
Starred values were filed as active, the others as inactive; ? = inconclusive; . = not tested or not shown; [ ] = remark or other dose. Unless noted, calls come from the whole dose curve; as a rule, active = well fitted curve in the direction sought with a large enough effect; inconclusive = small, poorly fitted or top-dose-only effect, or another doubt; inactive = no such curve, though single readings can be large; an effect the other way counts as inactive or inconclusive. % is set by controls: 0 for no effect and ±100 for the full control effect.

SMILES	Pf growth 48h	HCMV inh	Pf growth 96h	Sm TGR block	Giardia FBPA inh
COc1c(N2CCN(C(=S)Nc3ccc(F)cc3)C(C)C2)c(F)cc2c(=O)c(C(=O)O)cn(C3CC3)c12 (stereo not given)	?	3	?	-25%	.
CCCCCc1ccc(OCCCC[n+]2ccc(C)cc2)c(CCCCC)c1	0.47µM*	-100*	39%	-12%	-1%
Cc1c(NC(=O)COc2ncnc3ccccc23)c(=O)n(-c2ccccc2)n1C	-13%	-26	?	35µM*	2%
O=C(N=Nc1c(O)[nH]c2ccccc12)c1cccc(S(=O)(=O)Nc2ccccc2Cl)c1	-27%	-72*	-6%	6%	2%
CCN(CC)c1cc(C)c2cc(NC(=O)c3ccccc3F)ccc2n1	10µM*	-80*	?	-8%	6%
CCOC(=O)c1ccccc1NC(=O)c1cc(S(=O)(=O)N2CCOCC2)ccc1F	-9%	1	87%	6%	9%
CC(=O)Nc1ccc(Cl)c(-c2nc3ncccc3o2)c1	.	-8	31%	3%	-10%
CCCN(C(=O)c1cc2ccc3cccnc3c2[nH]1)c1ccc(F)cc1	.	6	.	2%	.
O=c1oc2ccc3ccccc3c2cc1-c1nnc(Nc2ccccc2)s1	.	-25	.	-2%	.
COc1ccc(C(CNC(=O)c2cccc(N(C)C)c2)N2CCCC2)cc1 (stereo not given)	10µM*	87	?	1%	0%
CCc1nnc(NS(=O)(=O)c2ccc(NC(=O)c3ccccc3)cc2)s1	?	-3	-2%	4%	3%
CCc1n[nH]c(=S)n1/N=C/c1ccc(N(CC)CC)cc1	?	?	?	1%	-7%
OCCC1CN(Cc2ccc3nonc3c2)CCN1Cc1ccsc1 (stereo not given)	18%	5	0%	0%	4%
Cc1ccc(C(C(=O)NC2CCCC2)N(C(=O)Cc2cccs2)c2cccc(C)c2C)o1 (stereo not given)	?	-19	12µM*	-2%	0%
Cc1nc2ccccc2c2oc(C(=O)N3CCN(c4ccc([N+](=O)[O-])cc4)CC3)cc12	5%	9	22%	-11%	18%
COc1cccc(C2C(C#N)=C(C)NC3=C2C(=O)CC(C)(C)C3)c1 (stereo not given)	-30%	1	?	1%	-8%
CC(=O)N1CCCc2cc(S(=O)(=O)Nc3ccccc3C)ccc21	-1%	-33	0%	-1%	11%
CCCCC(CC)COS(=O)(=O)O (stereo not given)	13%	.	5%	.	.
COC(=O)C1=C(CCc2ccccc2)NC(=O)NC1c1ccc(Br)cc1 (stereo not given)	14%	-1	13µM*	-26%	16%
O=c1[nH][nH]c2c([N+](=O)[O-])ccc(F)c12	.	-61*	.	.	.
Cc1cccc(N2CCN(C(=O)C3CCCCC3)CC2)c1C	.	-38	?	13%[11.4 µM]	0%
CCCOc1ccc(N2C(=O)CC(SCCc3nc4ccccc4[nH]3)C2=O)cc1 (stereo not given)	-1%	-10	-4%	-13%[57.1 µM]	-7%
Cc1c(NC(=O)COC(=O)C2=COCCO2)cccc1[N+](=O)[O-]	27%	66	63%	0%	.
COc1ccc(CCn2c(=N)c(C(=O)NCCN3CCOCC3)cc3c(=O)n4ccccc4nc32)cc1OC	?	-9	?	-1%	0%
CCOC(=O)C1=C(CN2CCSCC2)NC(=O)NC1c1ccc2c(c1)OCO2 (stereo not given)	6%	-29	3%	4%	-4%
SMILES	Pf growth 48h	HCMV inh	Pf growth 96h	Sm TGR block	Giardia FBPA inh
COc1ccc2c(c1OC)C(=O)O[C@H]2C1c2c(cc3c(c2OC)OCO3)CCN1C (stereo not given in full)	.	.	.	.	0%
c1ccc(Cc2nnc3sc(-c4cccnc4)nn23)cc1	-7%	-63*	18%	5%	11%
O=C(Nc1ccc(Cl)cc1)c1ccc(-n2cccn2)c([N+](=O)[O-])c1	?	5	?	0%	-12%
Cc1oc(S(=O)(=O)N2CCCCC2)cc1NC(=O)Nc1ccc(Cl)cc1	?	-25	?	35µM*	2%
O=C(COc1ccccc1O)N1CCN(C(=O)c2ccco2)CC1	15%	-9	.	-25%	0%
Cn1c(COc2ccccc2Br)nc2ccccc21	149%	67	?	8%	6%

Bioassay records (PubChem BioAssay)
